Here are results for 14 compounds from PubChem BioAssay.

SMILES strings stand for the structures. Activity calls are given as the source filed them.

Test [1] in a line: small molecules captured by biotinylated probe aFSTL3 – biochemical, small-molecule microarray, fluorescence 635/667, stem cell growth factor project, primary screen (AID 1064).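 Also: measures binding of the biotinylated anti-FSTL3 antibody to printed compounds.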 The note with it: higher = more signal.
A short description of test [2]: binders from COS7 lysate, DM2A8 probe, primary screen, torsin A project, cell lysate, small-molecule microarray, fluorescence 635/667 (AID 1065). The note with it: higher = more signal, COS7 lysate expressing mutant human TOR1A.
The nature of test [3]: small molecules captured by biotinylated probe aFGF2 – biochemical, small-molecule microarray, fluorescence 635/667, stem cell growth factor project, primary screen (AID 1067).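 Also: measures binding of biotinylated aFGF2 protein to printed compounds on slides; z-score merges feature fluorescence and signal-to-noise across triplicate slides.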 The note with it: higher = more signal.
Test [4] can be described thus: small molecules captured by biotinylated probe aFGF10 – biochemical, small-molecule microarray, fluorescence 635/667, stem cell growth factor project, primary screen (AID 1071).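 Also: score merges 667 nm spot intensity and signal to noise from triplicate slides.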 Conditions: higher = more signal.
In test [5] the target is Neurogenic locus notch homolog protein 2 (Homo sapiens) (UniProt Q04721). The test is described as follows: small molecules binding Notch2 protein – biochemical, small-molecule microarray, 635 nm fluorescence, stem cell growth factors, primary screen (AID 1073). The note with it: higher = more signal.
Neurogenic locus notch homolog protein 2 (Homo sapiens), sequence (Q04721 whole entry, looked up, canonical isoform): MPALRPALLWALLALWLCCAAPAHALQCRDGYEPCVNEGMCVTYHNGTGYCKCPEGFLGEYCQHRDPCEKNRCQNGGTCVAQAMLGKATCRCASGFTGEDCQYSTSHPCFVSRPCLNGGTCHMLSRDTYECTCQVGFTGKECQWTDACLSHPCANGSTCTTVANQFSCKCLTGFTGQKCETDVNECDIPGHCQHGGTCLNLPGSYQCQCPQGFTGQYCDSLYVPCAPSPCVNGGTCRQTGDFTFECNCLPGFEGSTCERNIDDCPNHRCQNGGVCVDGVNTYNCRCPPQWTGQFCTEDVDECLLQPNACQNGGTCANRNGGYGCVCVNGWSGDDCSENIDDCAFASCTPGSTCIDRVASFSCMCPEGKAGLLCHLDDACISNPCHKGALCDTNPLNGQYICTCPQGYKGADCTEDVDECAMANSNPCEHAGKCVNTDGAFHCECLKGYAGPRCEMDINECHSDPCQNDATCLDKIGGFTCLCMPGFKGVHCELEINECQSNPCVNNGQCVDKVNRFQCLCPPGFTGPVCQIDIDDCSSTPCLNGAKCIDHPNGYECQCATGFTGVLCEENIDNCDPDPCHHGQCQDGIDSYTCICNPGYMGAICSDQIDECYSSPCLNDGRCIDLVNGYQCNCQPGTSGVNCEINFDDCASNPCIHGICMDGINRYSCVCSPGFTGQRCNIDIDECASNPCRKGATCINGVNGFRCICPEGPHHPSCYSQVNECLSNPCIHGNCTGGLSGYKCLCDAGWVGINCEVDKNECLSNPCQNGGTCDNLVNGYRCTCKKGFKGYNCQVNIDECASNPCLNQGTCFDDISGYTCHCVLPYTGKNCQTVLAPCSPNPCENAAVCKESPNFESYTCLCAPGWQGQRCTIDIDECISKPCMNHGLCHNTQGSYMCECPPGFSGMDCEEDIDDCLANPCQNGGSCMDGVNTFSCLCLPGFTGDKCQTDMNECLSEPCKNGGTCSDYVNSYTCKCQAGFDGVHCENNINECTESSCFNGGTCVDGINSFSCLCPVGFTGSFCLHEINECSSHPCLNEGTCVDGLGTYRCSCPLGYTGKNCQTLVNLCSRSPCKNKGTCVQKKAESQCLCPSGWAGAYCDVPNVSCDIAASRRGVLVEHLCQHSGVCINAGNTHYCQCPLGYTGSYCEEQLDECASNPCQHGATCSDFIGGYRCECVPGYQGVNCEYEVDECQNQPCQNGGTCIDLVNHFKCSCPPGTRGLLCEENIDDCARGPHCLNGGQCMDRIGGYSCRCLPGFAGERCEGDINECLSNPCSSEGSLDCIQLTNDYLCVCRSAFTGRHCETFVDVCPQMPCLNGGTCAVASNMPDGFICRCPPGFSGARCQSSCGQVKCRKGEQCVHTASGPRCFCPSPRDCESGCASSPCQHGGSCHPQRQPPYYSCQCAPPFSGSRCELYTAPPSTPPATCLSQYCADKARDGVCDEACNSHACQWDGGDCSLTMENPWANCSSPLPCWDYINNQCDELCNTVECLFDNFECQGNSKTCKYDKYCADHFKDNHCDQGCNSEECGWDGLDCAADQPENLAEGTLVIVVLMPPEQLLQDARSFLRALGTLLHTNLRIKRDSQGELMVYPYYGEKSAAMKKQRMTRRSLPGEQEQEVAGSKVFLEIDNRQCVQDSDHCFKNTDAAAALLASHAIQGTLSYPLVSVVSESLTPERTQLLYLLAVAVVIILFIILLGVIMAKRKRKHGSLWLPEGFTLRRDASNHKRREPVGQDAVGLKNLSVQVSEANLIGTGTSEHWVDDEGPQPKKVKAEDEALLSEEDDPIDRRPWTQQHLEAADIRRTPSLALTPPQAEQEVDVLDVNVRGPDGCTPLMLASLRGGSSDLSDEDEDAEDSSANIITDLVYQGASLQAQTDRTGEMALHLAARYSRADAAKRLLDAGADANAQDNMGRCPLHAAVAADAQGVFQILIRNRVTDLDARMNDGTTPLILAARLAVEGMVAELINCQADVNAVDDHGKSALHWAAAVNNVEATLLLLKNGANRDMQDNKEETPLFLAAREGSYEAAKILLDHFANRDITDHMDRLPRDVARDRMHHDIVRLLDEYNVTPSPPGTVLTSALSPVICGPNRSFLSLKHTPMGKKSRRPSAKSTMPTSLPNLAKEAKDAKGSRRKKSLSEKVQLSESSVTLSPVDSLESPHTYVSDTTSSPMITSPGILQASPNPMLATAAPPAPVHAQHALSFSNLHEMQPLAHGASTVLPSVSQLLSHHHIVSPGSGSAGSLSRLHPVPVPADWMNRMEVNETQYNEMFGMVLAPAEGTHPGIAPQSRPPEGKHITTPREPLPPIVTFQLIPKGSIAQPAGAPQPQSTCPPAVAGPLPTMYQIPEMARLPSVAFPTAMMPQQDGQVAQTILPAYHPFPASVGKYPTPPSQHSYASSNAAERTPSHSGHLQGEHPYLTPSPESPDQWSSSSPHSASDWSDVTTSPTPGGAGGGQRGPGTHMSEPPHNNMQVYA
Test [6] has as its target Pro-neuregulin-1, membrane-bound isoform (Homo sapiens) (UniProt Q02297). The experiment in a line: small molecules binding neuregulin-1 protein – biochemical, small-molecule microarray, fluorescence 635/667, psychiatric disease protein project, primary screen (AID 1075).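 Also: score combines 667 nm spot fluorescence with signal to noise.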 Conditions: NRG1 binding, 635 nm fluorescence, higher = more signal.
The test system of test [7] is Neuregulin-1 EGF-like domain. The test is described as follows: small molecules binding NRG1 EGF domain – biochemical, small-molecule microarray, 635 nm fluorescence, primary screen (AID 1081).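 Also: binding of the protein to compounds printed on small-molecule microarray slides.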 The note with it: higher = more signal.
Test [8] is described as follows: FRG1 expression reporter modulators in myotubes – cell-based, C2C12 myotubes, firefly/Renilla luciferase, luminescence, FRG1 inhibition for FSHD, primary screen (AID 1084). The note with it: FRG1 promoter luciferase, higher = more signal, called active from +8 up or from −8 down.
A short description of test [9]: small molecules captured by biotinylated probe aFST – biochemical, small-molecule microarray, fluorescence 635/667, stem cell growth factor project, primary screen (AID 1086).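 Also: score merges 667 nm fluorescence with signal-to-noise of each printed compound spot.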 Conditions: higher = more signal.
Test [10] in a line: binders of probe aHhip on microarray, primary screen, stem cell growth factor project, biochemical, small-molecule microarray, fluorescence 635/667 (AID 1087).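 Also: score merges spot fluorescence at 667nm with spot signal to noise ratio.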 The note with it: higher = more signal.

Pro-neuregulin-1, membrane-bound isoform (Homo sapiens), sequence (Q02297 whole entry, looked up, the tested form may be a part, canonical isoform): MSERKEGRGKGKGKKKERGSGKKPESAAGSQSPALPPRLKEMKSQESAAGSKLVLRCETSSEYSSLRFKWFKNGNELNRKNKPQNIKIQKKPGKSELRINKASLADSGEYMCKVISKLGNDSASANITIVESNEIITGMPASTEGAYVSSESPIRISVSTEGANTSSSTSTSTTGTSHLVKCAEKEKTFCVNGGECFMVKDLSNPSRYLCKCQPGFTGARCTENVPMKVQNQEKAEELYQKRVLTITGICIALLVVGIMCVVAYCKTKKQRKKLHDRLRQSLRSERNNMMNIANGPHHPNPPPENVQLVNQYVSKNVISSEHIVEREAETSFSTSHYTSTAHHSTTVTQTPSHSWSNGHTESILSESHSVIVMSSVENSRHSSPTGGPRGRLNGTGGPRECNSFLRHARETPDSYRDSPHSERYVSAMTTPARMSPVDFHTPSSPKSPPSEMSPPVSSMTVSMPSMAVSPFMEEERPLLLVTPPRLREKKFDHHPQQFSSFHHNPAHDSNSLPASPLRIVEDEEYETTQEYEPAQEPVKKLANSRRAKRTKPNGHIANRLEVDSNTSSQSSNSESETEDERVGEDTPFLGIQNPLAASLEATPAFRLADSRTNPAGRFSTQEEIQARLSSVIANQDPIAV

As to `COCCOC(=O)N1C(=O)[C@@]2(c3cc(C#CCC(C(=O)OC)C(=O)OC)ccc31)[C@H](c1ccccc1OCCO)N1[C@H](c3ccccc3)[C@H](c3ccccc3)OC(=O)[C@H]1[C@@H]2C(=O)N1CCCCCCC1`, the composite z-score was 3.6 in test [1]; 0.618 in test [2]; 0.486 in test [3]; 0.388 in [4]; 0.966 in test [5]; 0.889 in test [6]. The composite z-score in test [7] turned out to be 1.33; in test [9] it was 2.9; in [10], 2.32. For the same compound, the z-score in [8] was -0.0751 (inactive).

As to `CC(C)C[C@@H]1NC(=O)[C@H](CC(C)C)NC(=O)[C@@]23C(=O)N[C@@H](Cc4ccccc4)C2[C@H](C)[C@@]2(C)O[C@H]2C3/C=C/CC/C=C/CNC1=O` (stereo not given in full), the composite z-score in [1] is -0.3; in [2], -0.135; in [3], -0.0805; in [4], 0.278; in test [5], 0.242; in [6], 0.603. Besides, the composite z-score is 1 in [7], 0.0226 in test [9] and -0.201 in test [10]. For the same compound, the z-score in test [8] was -0.298 (inactive).

With `COc1cccc([C@@H]2[C@@H](C)CC[C@H]3C(=O)N4[C@H](c5cccc(OC)c5)[C@@H](C)CC[C@H]4C(=O)N23)c1`, the composite z-score in test [1] was -0.197; in [2] it was 0.683; in test [3], -0.0355; in test [4] it was 0.483; in [5] it was 1.01; in test [6], 0.25. Besides, the values for the composite z-score in [7], in [9] and in [10] were 0.285, 0.0794 and -0.0994, respectively. The z-score in test [8] was -1.21 (inactive).

As to `COCCCNC(=O)[C@@]1(Sc2ccc(C)cc2)CC(=O)N(Cc2cc(C(F)(F)F)cc(C(F)(F)F)c2)[C@@H]1c1ccc(CO)cc1I`, the composite z-score in test [1] was 1.12; in [2] it was -0.181; in test [3], -0.147; in test [4], -0.811; in [5] it was -1.43; in test [6], 2.17. Also, the composite z-score in test [7] is 1.35; in test [9] it was -0.265; in test [10] it was 1.67. In test [8], the z-score is -0.925 (inactive).

Consider `COCCCNC(=O)[C@@H]1c2ccccc2C(=O)N(CC23CC4CC(CC(C4)C2)C3)[C@H]1c1ccc(CO)cc1`, for which the composite z-score was 0.621 in test [1]; 0.173 in test [2]; 0.177 in test [3]; 0.325 in test [4]; 1.46 in test [5]; -0.0557 in test [6]. Moreover, the composite z-score was 1.1 in test [7], 0.327 in [9] and 0.0053 in test [10]. In addition, the z-score in test [8] was -2.03 (inactive).

Turning to `C=CCC(OC(C)=O)[C@@H]1[C@@H](N(Cc2cccc3ccccc23)C(=O)Cc2ccc(F)cc2)c2cc(OCCCO)ccc2N1C(=O)Cc1ccc2ccccc2c1` (stereo not given in full), the composite z-score is -0.154 in test [1]; 0.154 in test [2]; -0.0503 in [3]; -0.169 in test [4]; -0.241 in test [5]; -0.58 in test [6]. Besides, the composite z-score in test [7] was -0.607; in test [9], -0.299; in [10], -0.167. Also, in [8], the z-score is -1.32 (inactive).

Consider `CC(=O)NCCCC[C@@H]1NC(=O)[C@@H]2C[C@H](C(=O)NCCCCCCN(C)C)[C@H](c3ccc(O)cc3)N2C1=O`, for which the composite z-score is -0.438 in test [1]; 1.71 in test [2]; 0.0513 in [3]; 1.19 in test [4]; 0.734 in test [5]; 1.56 in test [6]. Besides, the values for the composite z-score in test [7], in test [9] and in test [10] were 1.51, 0.541 and 0.797, respectively. The z-score in [8] was 4.01 (inactive).

`CC(c1ccccc1)C(O)C1C=CC2C(=O)N(C)C(=O)C2N1N(c1ccccc1)c1ccccc1` (stereo not given): the composite z-score in test [1] was 1; in test [2] it was 0.23; in [3], 0.0395; in test [4] it was -0.167; in [5], 1.08; in test [6], 0.504. The figures for the composite z-score in test [7], in test [9] and in test [10] were 1.03, 0.657 and -0.0024, respectively. For the same compound, in test [8], the z-score is -0.206 (inactive).

As for `O=C1OCCC=C[C@H]2OC34C=CCN(Cc5ccccc5)C(=O)[C@H]3N(CCO)C(=O)[C@@H]4C12` (stereo not given in full), the composite z-score was 0.672 in test [1]; -0.465 in test [2]; -0.183 in test [3]; -0.575 in test [4]; -0.607 in [5]; -0.419 in test [6]. The composite z-score in [7] was -0.574; in test [9], -0.402; in test [10], -0.0645. Moreover, in test [8], the z-score is 0.135 (inactive).

`CO[C@H]1O[C@H](CO)[C@@H](OC(=O)Nc2ccccc2)[C@H](OC(=O)Nc2ccc3c(c2)OCO3)[C@@H]1OC(=O)Nc1ccc2c(c1)OCO2`: the composite z-score in [1] was 0.304; in test [2] it was 1.66; in test [3], -0.0784; in [4], 0.158; in test [5] it was 0.288; in [6] it was 1.77. Further, the composite z-score in test [7] was 1.29; in test [9], 0.474; in [10], -0.191. Moreover, the z-score in test [8] is 2.25 (inactive).

On to `Cc1ccc(S[C@]2(C(=O)NC3CC3)CC(=O)N(Cc3cc(C(F)(F)F)cc(C(F)(F)F)c3)[C@@H]2c2ccc(CO)cc2)cc1`, for which the composite z-score in test [1] was -0.293; in test [2] it was 0.0772; in test [3] it was -0.138; in test [4], 0.138; in test [5], 0.1; in test [6], 0.522. The figures for the composite z-score in [7], in [9] and in [10] were 1.24, 0.0733 and -0.295, respectively. For the same compound, the z-score in [8] was -0.799 (inactive).

Take `COc1cccc([C@H]2N[C@H](C(=O)O)CC[C@@H]2C)c1`: the composite z-score in test [1] is -0.356; in test [2] it was 0.0291; in test [3], -0.0885; in [4], -0.42; in test [5] it was 0.238; in test [6], -0.0739. For the same compound, the composite z-score in test [7] is -0.212; in test [9], 0.425; in test [10] it was -0.127. Besides, the z-score in test [8] is -0.0831 (inactive).

Consider `C=CC[C@]1(C(=O)NCC(O)CO)N=C(c2ccc(OCCCO)cc2)O[C@H]1c1ccccc1` (stereo not given in full), for which the composite z-score is 1.28 in test [1]; -0.012 in test [2]; -0.118 in [3]; -0.843 in test [4]; -0.502 in [5]; 2.14 in test [6]. For the same compound, the results for the composite z-score in test [7], in [9] and in [10] were 1.25, -0.0064 and -0.124, respectively. Moreover, in [8], the z-score was -1.1 (inactive).

Take `C=C(CCCC)C(=O)CC[C@@H](OC(=O)c1cccnc1)c1cccc(OCCO)c1`: the composite z-score was 0.116 in test [1]; 0.908 in test [2]; 0.0766 in test [3]; 1.07 in test [4]; -0.552 in test [5]; 0.544 in test [6]. The composite z-score in [7] was 0.586; in test [9], 0.344; in test [10], -0.0645. In addition, the z-score in test [8] is 0.197 (inactive).
